Data taken from PubChem BioAssay (EPA / NIEHS).
Records with an inconclusive call do not appear. Active and inactive are the calls of the source. Rule for the calls: active = hit-call score of the fitted dose curve at least 0.9, where 1 is the maximum; inconclusive = response in the unintended direction; inactive = score below 0.9.

Each molecule was assayed against Androgen Receptor/SRC-1 Co-activator, AR (gene 367) (UniProt P10275) (assay: OT_AR_ARSRC1_0480: Odyssey Thera (OT) 8-hour HEK293T Protein-Complementation Assay for Androgen Receptor/SRC-1 Co-activator (AID 2283354);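 note: hits raise the complementation signal above DMSO so AC50 marks enhancers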).
Summary of the method: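 Reconstituted split-Venus YFP signal from AR–SRC-1 interaction, read by imaging 8 h post-dose in stable HEK293T lines. The 488 nm nucleus-to-cytoplasm ratio (≥400 cells/image) was fitted upward against DMSO.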

Chain of Androgen Receptor/SRC-1 Co-activator, AR (gene 367) (P10275 whole entry, looked up): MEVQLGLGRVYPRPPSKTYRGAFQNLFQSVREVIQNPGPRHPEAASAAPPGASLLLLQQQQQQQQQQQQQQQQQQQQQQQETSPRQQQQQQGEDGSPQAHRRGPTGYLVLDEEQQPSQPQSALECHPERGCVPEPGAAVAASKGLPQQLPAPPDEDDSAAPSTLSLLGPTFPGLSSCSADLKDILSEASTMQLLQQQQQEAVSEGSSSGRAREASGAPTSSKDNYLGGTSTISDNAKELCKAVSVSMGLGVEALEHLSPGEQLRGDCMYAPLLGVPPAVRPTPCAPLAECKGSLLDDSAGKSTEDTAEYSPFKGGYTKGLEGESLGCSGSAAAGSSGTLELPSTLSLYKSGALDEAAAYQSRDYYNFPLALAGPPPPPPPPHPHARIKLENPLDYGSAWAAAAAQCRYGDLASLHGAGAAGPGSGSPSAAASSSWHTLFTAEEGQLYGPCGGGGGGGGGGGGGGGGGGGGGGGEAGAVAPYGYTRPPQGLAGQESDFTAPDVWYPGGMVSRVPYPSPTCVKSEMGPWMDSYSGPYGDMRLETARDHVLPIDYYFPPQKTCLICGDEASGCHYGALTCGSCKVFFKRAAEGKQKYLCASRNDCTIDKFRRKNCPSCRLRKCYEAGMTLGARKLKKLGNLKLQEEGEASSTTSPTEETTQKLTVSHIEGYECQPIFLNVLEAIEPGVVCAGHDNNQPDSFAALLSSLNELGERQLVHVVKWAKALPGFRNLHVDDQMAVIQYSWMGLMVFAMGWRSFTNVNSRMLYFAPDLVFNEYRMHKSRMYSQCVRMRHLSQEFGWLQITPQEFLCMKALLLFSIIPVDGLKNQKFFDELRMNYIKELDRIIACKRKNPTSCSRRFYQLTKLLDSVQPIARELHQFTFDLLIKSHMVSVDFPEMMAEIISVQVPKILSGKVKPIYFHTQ

| Compound | outcome | AC50 |
| --- | --- | --- |
| CCC(C)(C)C(=O)OC1=C(c2ccc(Cl)cc2Cl)C(=O)OC12CCCCC2 | inactive |  |
| O=C(O)CCCOc1ccc(Cl)cc1Cl | inactive |  |
| CCCN(CCC)c1c([N+](=O)[O-])cc(C(F)(F)F)cc1[N+](=O)[O-] | inactive |  |
| CCOC1Oc2ccc(OS(C)(=O)=O)cc2C1(C)C (stereo unspecified) | inactive |  |
| C#CCN1C(=O)COc2cc(F)c(N3C(=O)C4=C(CCCC4)C3=O)cc21 | inactive |  |
| O=S1OCC2C(CO1)C1(Cl)C(Cl)=C(Cl)C2(Cl)C1(Cl)Cl (stereo unspecified) |  | 31.8 µM (active) |
| Cc1[nH]c(=O)n(C(C)(C)C)c(=O)c1Cl | inactive |  |

What follows are molecules tested against Estrogen receptor (Homo sapiens) + Estrogen receptor beta (Homo sapiens) (UniProt P03372+Q92731) (assay: OT_ER_ERaERb_1440: Odyssey Thera (OT) 24-hour HEK293T Protein-Complementation Assay for Estrogen Receptor-alpha/-beta Homodimer (AID 2283356);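 note: heteromer of ER alpha and ER beta binding domains; hits raise reporter fluorescence and both agonists and antagonists give an increase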).
Summary of the method: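 HEK293T cells stably expressing a PCA pair of ERα LBD (aa 310-547) and ERβ LBD (aa 263-489) were dosed for 24 h. Fluorescence intensity increase versus DMSO vehicle was fitted as gain-of-signal.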

Chain of Estrogen receptor (Homo sapiens) + Estrogen receptor beta (Homo sapiens) (P03372 whole entry, looked up, the tested form may be a part): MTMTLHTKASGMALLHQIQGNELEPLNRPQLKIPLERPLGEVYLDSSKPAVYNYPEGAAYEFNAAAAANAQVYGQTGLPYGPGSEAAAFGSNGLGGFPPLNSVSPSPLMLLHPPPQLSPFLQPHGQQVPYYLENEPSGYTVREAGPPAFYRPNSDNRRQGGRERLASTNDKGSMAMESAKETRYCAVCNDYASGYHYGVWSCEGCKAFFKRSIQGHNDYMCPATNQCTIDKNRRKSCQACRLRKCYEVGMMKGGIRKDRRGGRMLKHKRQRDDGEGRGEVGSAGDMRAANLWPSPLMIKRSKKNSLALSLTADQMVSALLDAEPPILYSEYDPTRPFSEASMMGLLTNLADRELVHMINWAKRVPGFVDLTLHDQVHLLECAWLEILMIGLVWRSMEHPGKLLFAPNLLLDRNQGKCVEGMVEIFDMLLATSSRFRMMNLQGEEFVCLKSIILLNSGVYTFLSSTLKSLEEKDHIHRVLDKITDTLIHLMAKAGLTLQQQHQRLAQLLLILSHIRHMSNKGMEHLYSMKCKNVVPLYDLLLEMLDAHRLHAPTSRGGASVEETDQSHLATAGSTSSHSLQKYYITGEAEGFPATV
Chain of Estrogen receptor (Homo sapiens) + Estrogen receptor beta (Homo sapiens) (Q92731 whole entry, looked up, the tested form may be a part): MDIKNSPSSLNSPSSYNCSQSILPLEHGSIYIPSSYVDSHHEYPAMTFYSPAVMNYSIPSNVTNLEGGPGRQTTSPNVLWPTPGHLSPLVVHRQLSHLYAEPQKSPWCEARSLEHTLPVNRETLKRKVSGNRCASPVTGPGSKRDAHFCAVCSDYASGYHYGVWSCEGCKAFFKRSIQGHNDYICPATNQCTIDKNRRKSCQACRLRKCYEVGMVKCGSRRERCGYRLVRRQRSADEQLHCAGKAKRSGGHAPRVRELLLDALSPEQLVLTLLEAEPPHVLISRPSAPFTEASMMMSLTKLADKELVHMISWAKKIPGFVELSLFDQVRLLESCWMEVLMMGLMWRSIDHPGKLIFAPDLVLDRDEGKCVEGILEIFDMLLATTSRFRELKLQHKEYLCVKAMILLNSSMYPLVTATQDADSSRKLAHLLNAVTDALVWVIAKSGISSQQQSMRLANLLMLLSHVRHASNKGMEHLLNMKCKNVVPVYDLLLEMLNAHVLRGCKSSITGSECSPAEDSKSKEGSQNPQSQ

| Compound | outcome | AC50 |
| --- | --- | --- |
| CCC(C)(C)C(=O)OC1=C(c2ccc(Cl)cc2Cl)C(=O)OC12CCCCC2 | inactive |  |
| CCC(C)Nc1c([N+](=O)[O-])cc(C(C)(C)C)cc1[N+](=O)[O-] (stereo unspecified) |  | 69.9 µM (active) |
| O=C(NC(=O)c1c(F)cccc1F)Nc1ccc(OC(F)(F)C(F)OC(F)(F)F)c(Cl)c1 (stereo unspecified) | inactive |  |
| OCCOc1ccccc1 | inactive |  |
| CNC(=O)Oc1ccccc1OC(C)C | inactive |  |
| CCOC1Oc2ccc(OS(C)(=O)=O)cc2C1(C)C (stereo unspecified) | inactive |  |
| CC1(c2ccc(Oc3ccccc3)cc2)OC(=O)N(Nc2ccccc2)C1=O (stereo unspecified) | inactive |  |
| Clc1ccccc1-c1nnc(-c2ccccc2Cl)nn1 | inactive |  |
| COP(=O)(OC)OC=C(Cl)Cl | inactive |  |
| C#CCN1C(=O)COc2cc(F)c(N3C(=O)C4=C(CCCC4)C3=O)cc21 | inactive |  |
| CNC(=O)Oc1cccc(N=CN(C)C)c1 | inactive |  |
| CCC(C)(NC(=O)c1cc(Cl)c(C)c(Cl)c1)C(=O)CCl (stereo unspecified) | inactive |  |
| CCc1ccc(C(=O)NN(C(=O)c2cc(C)cc(C)c2)C(C)(C)C)cc1 | inactive |  |
| CNC(=O)/C=C(\C)OP(=O)(OC)OC | inactive |  |
